ST2 IL33 inh: inhibitors of human ST2 (IL1RL1) binding to IL-33, primary screen, biochemical, AlphaLISA | AlphaLISA ST2-Fc/biotin-IL-33 interaction, 1 h | inhibition, % for hits at 17 µM | hit rate 2.3% among 78,000 | AID 1259354, 2018; in the data active means inhibition above about 30%
Target sequence (Q01638 whole entry, looked up): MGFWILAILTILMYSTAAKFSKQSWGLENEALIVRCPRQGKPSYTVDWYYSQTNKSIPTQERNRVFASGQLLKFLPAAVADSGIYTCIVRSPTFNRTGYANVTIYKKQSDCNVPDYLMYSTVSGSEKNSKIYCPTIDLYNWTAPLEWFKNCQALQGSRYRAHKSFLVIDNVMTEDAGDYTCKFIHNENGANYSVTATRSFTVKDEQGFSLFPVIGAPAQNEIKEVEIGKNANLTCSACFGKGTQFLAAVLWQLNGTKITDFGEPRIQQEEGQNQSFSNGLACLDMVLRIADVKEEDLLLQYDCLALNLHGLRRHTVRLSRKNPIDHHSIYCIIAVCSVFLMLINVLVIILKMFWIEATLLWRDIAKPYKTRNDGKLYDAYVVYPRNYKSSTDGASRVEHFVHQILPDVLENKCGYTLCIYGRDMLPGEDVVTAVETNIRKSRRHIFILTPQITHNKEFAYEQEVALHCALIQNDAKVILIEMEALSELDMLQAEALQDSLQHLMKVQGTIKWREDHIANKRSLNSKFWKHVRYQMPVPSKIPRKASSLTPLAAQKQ
Large screens that a line does not name were inactive; ! = repeats disagree. This is one part of a sample in which hits are shown more often than they occur.

N#CC1=C(N)OC2=C(C(=O)CCC2)C1c1cccc([N+](=O)[O-])c1 (centres undefined)	none
COCCCNC(=O)c1nn(C)c2c1CN(C(=O)Cc1c(C)[nH]c3c(F)cccc13)CC2	none
OCCC1CCCCN1CCc1ccccc1 (centres undefined)	none
COc1ccc(Cc2n[nH]c(=O)c3ccccc23)cc1OC	none
Cn1c(=O)c2c(nc(N3CCN(c4ccccn4)CC3)n2Cc2ccccc2F)n(C)c1=O	none
CCOC(=O)C(C)(C)Sc1nc2c(c(=O)n1-c1ccc(OCC)cc1)SCC2	ST2 IL33 inh 43%
Cc1ccc(Cl)cc1NS(=O)(=O)c1cccc2c1C(=O)c1ccccc1C2=O	ST2 IL33 inh 44.0%
Cc1ccn2c(NC(=O)c3cccc([N+](=O)[O-])c3)c(-c3ccccc3)nc2c1	none
Cc1nc(C)c(CC(=O)N2CC[C@@]3(O)CCCC[C@H]3C2)c(=O)[nH]1	none
Cc1sc2ncnc(Sc3nnnn3-c3ccccc3)c2c1C	ST2 IL33 inh 44.0%
CCCOc1ccc(C(=O)N2CCOCC2)cc1OC	none
O[C@@H]1C[C@@H](c2nc(Cc3ccccc3)no2)N(CC2CCCCC2)C1	none
Oc1ccc(Br)cc1-c1nc2ccccn2c1NC1CCCC1	none
CCOC(=O)C1(Cc2ccccc2Cl)CCN(C(=O)C#Cc2ccccc2)CC1	none
CC(C)OC(=O)c1c(NC(=O)CSc2ncccn2)sc2c1CCCC2	none
COc1ccc(C2=NN(CN3C(=O)C(=O)c4ccccc43)C(c3ccc(C)cc3)C2)cc1 (centres undefined)	ST2 IL33 inh 43.0%
CCn1c(CN2CCOCC2)nc2c1c(=O)[nH]c(=O)n2C	none
COc1ccc(C2=NN3C(C2)c2ccccc2OC3c2ccco2)cc1 (centres undefined)	none
CCc1nc2cccnc2n1C1CCN(S(=O)(=O)c2ccc(C(C)(C)C)cc2)CC1	none
Cc1nc(-c2ccc([N+](=O)[O-])cc2)cs1	none
CCOc1ccc(S(=O)(=O)N=C2C=CC(=O)c3ccccc32)cc1	ST2 IL33 inh 49%
O=C(O)c1ccccc1N=Cc1nc(-c2ccccc2F)oc1O	none
COc1cccc(CNC(=O)C(=O)Nc2ccc(C)c(Cl)c2)c1	none
CSCCC(NC(=O)C1CCC(C)CC1)C(=O)Nc1ccc(F)c(Cl)c1 (centres undefined)	none
CC1=C(C(=O)OC2CCCC2)C(c2cccc(OCc3ccccc3)c2)NC(=O)N1 (centres undefined)	none
COc1ccc(CN[C@H]2[C@H](O)[C@@H](N(C)CCN(C)C)[C@@H]3OC[C@H]2O3)cc1	none
CCCn1c(C(O)c2cccc3c2OCO3)nc2ccccc21 (centres undefined)	none
O=C(O)c1cc2c3c(c1)C1C=CCC1C(c1ccc(F)cc1)N3CC1CC=CC21 (centres undefined)	none
Cc1cc(C(=O)N2CCOc3ccc(CN4CCC(OCc5ccccc5)CC4)cc3C2)nc(C)n1	none
CCSc1nnc2n(C)c(=O)c3c(n12)-c1ccccc1CC31CCCCC1	none
CCOc1ccccc1N=Cc1c(O)n(-c2ccccc2C)c(=O)c2ccccc12	none
CCCOc1ccc(/C=C2\N=C(c3cccc([N+](=O)[O-])c3)OC2=O)cc1OC	none
CC1(C)CC(=O)C2=C(C1)Nc1cc(C(=O)c3ccccc3)ccc1NC2c1ccco1 (centres undefined)	none
O=C(Nc1cnns1)c1cccc(CN2[C@@H]3CC[C@H]2CC(O)C3)c1 (some centres undefined)	none
O=C(CN1CCCCCC1)N1CCCC(CO)(Cc2ccc(F)cc2)C1 (centres undefined)	none
O=C(C1CC1)N1CCc2cc(Br)cc(S(=O)(=O)N3CCCC3)c21	none
CCN(CCc1ccccc1)CCN(C)C	none
COc1ccc(Nc2nc(Nc3ccc(OC)cc3)c([N+](=O)[O-])cc2[N+](=O)[O-])cc1	none
CCCCn1c(C)nc2c(sc3nc4c(cc32)COC(C)(C)C4)c1=O	none
O=C(NC[C@H]1O[C@@H](CO)[C@@H](O)[C@H]1N1CCN(c2ccc(F)cc2)CC1)c1cccs1	ST2 IL33 inh 74.0%
Cc1ccn2cc(-c3ccc(S(=O)(=O)N(C)C)cc3)nc2c1	none
Cc1cc(Br)ccc1NC(=O)c1cnc2sccn2c1=O	none
COc1ccc(O)c(C2=Nc3ccccc3N=C(c3ccc(F)cc3)C2)c1	ST2 IL33 inh 32%
CCN(CC)S(=O)(=O)c1ccc(C(=O)N2CCCC2)cc1	none
Cc1ccc(CN2CCC(CNC(=O)c3c(C)noc3C)C2)cc1C (centres undefined)	none
Cn1c(=O)c2c(nc(SCC(=O)Nc3ccc4c(c3)OCO4)n2Cc2ccccc2)n(C)c1=O	none
Brc1cccc(C2=Nn3c(nnc3-c3ccc4c(c3)OCO4)SC2)c1	none
c1ccc2c(c1)[nH]c1nc(SCCCN3CCOCC3)nnc12	none
Cc1ccc(C)c(OCc2nc(-c3ccccn3)no2)c1	none
Cc1ccc(-n2c(SC(C)C)nc3c(c2=O)SCC3)cc1	ST2 IL33 inh 36%!
Cc1ccc(SC2=C(N3CCOCC3)C(=O)N(c3cc(C)cc(C)c3)C2=O)cc1	ST2 IL33 inh 43.0%
CCN(CC)S(=O)(=O)c1ccc(C)cc1	none

Screening results from PubChem.
